Bioassay records from PubChem.
A selection: hits, their analogues and other compounds. The true share with any hit is near 3.7%.
FadD28 binding: blocks FadD28 binding to the bisubstrate probe; fluorescence polarization; inhibition, % at 12.5 µM; 0.22% of 360,000 active; in the data active means inhibition above about 8.5%, passing the limit was not always enough
GDH-TPI inh: counter-screen for M. tuberculosis FBA inhibitors: GDH-TPI coupled enzymes | GDH-TPI coupled enzyme counterscreen, NADH absorbance | inhibition, % at 4.8 µM | 1.2% of 360,000 active | AID 588335; in the data active means inhibition above about 30%;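 further: 0% = DMSO wells and 100% = wells lacking the enzyme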
Rv3671c protease: inhibitors of M. tuberculosis serine protease Rv3671c; P9WHR9; inhibition, % at 5.96 µM; 0.048% of 320,000 active; AID 2606; in the data active means inhibition above about 38%;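 further: extracellular domain of Rv3671c used as enzyme; 0% = enzyme with DMSO and 100% = no enzyme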
Target sequence (P9WHR9 whole entry, looked up, the tested form may be a part): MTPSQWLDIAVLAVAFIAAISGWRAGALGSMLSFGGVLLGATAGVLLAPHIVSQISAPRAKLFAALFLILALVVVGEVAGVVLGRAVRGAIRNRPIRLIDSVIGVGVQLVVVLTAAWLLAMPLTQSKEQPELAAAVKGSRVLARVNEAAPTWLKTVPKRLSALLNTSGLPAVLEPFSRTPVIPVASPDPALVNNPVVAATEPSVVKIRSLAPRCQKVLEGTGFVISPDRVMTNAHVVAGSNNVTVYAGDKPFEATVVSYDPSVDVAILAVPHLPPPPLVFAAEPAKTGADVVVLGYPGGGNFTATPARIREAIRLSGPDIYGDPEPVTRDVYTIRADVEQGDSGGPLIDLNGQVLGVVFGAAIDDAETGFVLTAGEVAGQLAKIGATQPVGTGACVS
Mtb bLac sens: beta-lactam sensitization of Mtb H37Rv; M. tuberculosis H37Rv growth with meropenem, percent inhibition; inhibition, % at 25 µM; 0.27% of 330,000 active; call rule not given here;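 further: growth measured after seven days incubation then overnight dye step; 0% = bacteria only wells and 100% = bacteria with antibiotic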
Mtb FBA inh: Mtb fructose-bisphosphate aldolase inhibition. P9WQA3. purified M. tuberculosis FBA, fluorescence read-out. inhibition, % at 1 µM. 2.3% of 360,000 active. AID 588726; in the data active means inhibition above about 27%;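 further: 0% = vehicle and 100% = reference inhibitor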
UGM FP inh: inhibitors of M. tuberculosis UDP-galactopyranose mutase; AID 504406; purified UGM, fluorescence polarization probe displacement; P9WIQ1; inhibition, % at 10 µM; 0.06% of 320,000 active; in the data active means inhibition above about 10%, passing the limit was not always enough
The depositor's hits bear a star; ? = inconclusive; . = no result shown; + = active, no number.

SMILES	FadD28 binding	GDH-TPI inh	Rv3671c protease	Mtb bLac sens	Mtb FBA inh	UGM FP inh
Cc1[nH]c2ccccc2c1-c1nc2ccccc2[nH]c1=O	1	11	2	5	-4	-2
Nc1ccn(Cc2ccccc2)n1	-3	4	-11	0	7	-2
COC(=O)c1sc(NC(=O)c2ccc(C)o2)nc1C	-2	35*	8	-1	0	0
Cc1nc2c(C)cccc2cc1C(=O)N/N=C/c1ccc(N(C)C)cc1	0	51*	-6	-6	3	1
CCCCCCn1c(N)c(C(=O)NCCN2CCOCC2)c2nc3ccccc3nc21	-5	-1	3	87	50*	1
O=C(NCc1ccco1)c1cccc(-c2cncc3nccn23)c1	-5	-2	.	.	123*	.
Cc1ccc(-n2ncc3c(NCCCN4CCCC4=O)ncnc32)c(C)c1	1	3	5	0	2	-1
Cc1c(CC(=O)NCC(=O)NCC(=O)N[C@@H](Cc2ccccc2)C(=O)O)c(=O)oc2c(C)c(O)ccc12	1	12	.	.	+	.
CC(C)N(Cc1ccccc1)S(=O)(=O)c1ccc(-n2cccn2)cc1	-2	5	.	.	-2	.
CNC(=O)CSc1nc(N)c2c3c(sc2n1)CCC3	-1	11	-3	7	3	.
CC(=O)/C(=N\Nc1ccc(Cl)cc1)Sc1nnc(-c2ccccc2)n1-c1ccccc1	-3	1	11	81	3	.
COc1ccccc1-c1ccc([C@@H]2C[C@H]3[C@H](CON3C)CN2C(=O)c2ccco2)cc1	0	0	.	.	-1	.
Cc1ccc(N=Cc2ccc(N(C)C)cc2)cc1	1	39*	3	-3	0	1
O=C1C=CC(=O)C2C1C1(Cl)C(Cl)=C(Cl)C2(Cl)C1(Cl)Cl (stereo not drawn)	37*	-4	.	.	-3	.
CCc1nnc(NC(=O)c2ccc(OC)c(S(=O)(=O)N3CCCC3)c2)s1	-2	10	-5	-3	6	-3
COc1ccccc1C(=O)N/N=C/C(C)=C/c1ccccc1	-3	32*	5	-2	-5	0
O=C(CSc1ccc(Cl)cc1)N1CCOCC1	15*	-3	-5	-2	-11	2
Cn1nc(-c2ccc(C(=O)NCC3CCCO3)cc2)c2ccccc2c1=O (stereo not drawn)	0	11	10	-7	1	-2
c1ccc(CSc2nccc(-c3ccco3)n2)cc1	-2	13	-3	9	0	2
CC1(C)OC2OC3C(CNCCO)OC(c4ccccc4)OC3C2O1 (stereo not drawn)	0	5	.	.	-2	.
COc1ccccc1CNC(=O)COc1ccc(S(=O)(=O)N2CCCC2)cc1	-2	5	7	2	2	-2
Cc1cccc(NC(=O)Cn2c(=O)oc3ccccc32)n1	20*	4	-6	?	2	-2
O=C(N/N=C/c1cc(O)ccc1Br)c1cccnc1	-2	15	17	4	5	-1
Cc1ccc(NC(=O)C2CCN(S(=O)(=O)c3c(C)noc3/C=C/N(C)C)CC2)cc1	-1	45*	-13	-1	0	4
COc1cc(C=C2NC(=O)NC2=O)ccc1O	2	35*	.	.	4	.
SMILES	FadD28 binding	GDH-TPI inh	Rv3671c protease	Mtb bLac sens	Mtb FBA inh	UGM FP inh
C=C(C)COc1ccc2c(C)c(CC(=O)N3C[C@H]4C[C@@H](C3)c3cccc(=O)n3C4)c(=O)oc2c1	0	29	-10	-3	114*	-1
O=C(NCc1ccc(F)cc1)c1cnccn1	0	7	8	5	2	2
Cc1c(CN2CCCCC2C)c(=O)n(-c2ccccc2)n1C (stereo not drawn)	-1	1	6	-5	2	3
C(=C\c1ccccc1)/CN1CCN(C(c2nnnn2-c2ccc3c(c2)OCCO3)C2CC2)CC1 (stereo not drawn)	0	.	.	.	-2	.
O=C(O)CCCN1C(=O)/C(=C/c2ccncc2)SC1=S	-3	38*	1	45	-4	-1
CCNC(=S)N/N=C(\C)c1cc2ccccc2o1	-1	47*	-5	90	-4	1
COc1cc(/C=C2\SC(=S)N(CC(=O)O)C2=O)ccc1OS(=O)(=O)c1ccc(C)cc1	9.7*	27	-4	-3	2	-1
O=C(OCC(O)C1OC(c2ccccc2)OC(COC(=O)c2ccccc2)C1O)c1ccccc1 (stereo not drawn)	-1	.	.	.	1	.
CCn1cc(/C=C(\NC(=O)c2ccccc2)C(=O)NCCCn2ccnc2)c2ccccc21	-3	45*	.	.	0	.
O=C(c1cnc2sccn2c1=O)N(Cc1ccccc1)c1ccccn1	1	33*	-3	-2	0	3
CCCCC(CC)COCCCN=Cc1c(O)[nH]c(=S)[nH]c1=O (stereo not drawn)	0	39*	-4	-3	1	1
Cc1ccc(S(=O)(=O)Cc2ccc(C(=O)NC3CCCCCC3)o2)cc1	2	-1	8	0	4	3
Cc1ccc(Cl)cc1-c1ccc(C=Nc2ccc(N3CCOCC3)cc2)o1	-2	33*	-7	4	1	-1
COc1cccc(Nc2nc3ccccc3nc2NS(=O)(=O)c2cccs2)c1	1	37*	9	-11	17	-1
COCCn1c(-c2ccc(SC)cc2)nc2c1c(=O)[nH]c(=O)n2CC(C)C	-1	21	-8	0	+	1
Cc1cc(=O)oc2cc(OCC(=O)NC3CCCCC3)c(Cl)cc12	-1	8	2	28	10	-1
COCCCNC(=O)C[C@H]1C[C@H](C(=O)N2CCOCC2)[C@@]2(CCC3CCCC3)c3[nH]c4cc(-c5ccco5)ccc4c3CCN2C1=O	-2	2	.	.	18	.
Cc1cccc(N=Cc2c(O)n(C)c(=O)n(C)c2=O)c1	-1	36*	1	-3	-2	-2
O=C(Cn1cnc2c(OCc3ccccc3)ncnc21)NCCCc1ccccc1	-1	0	-3	2	0	-2
O=C(NCc1ccc(F)cc1)c1cnc2sccn2c1=O	-3	27	4	-5	9	0
COc1ccc(-c2ccc(OC)cc2)cc1	-3	10	-6	1	3	-1
O=C1NC(=S)N(c2ccccc2)C(=O)/C1=C/c1ccco1	11*	-4	-63	2	-2	-4
